About 410 (23%) of roughly 1,800 compounds were called active. No rule for the calls is given here. Not all results are given here. Entries with a potency or affinity are not part of this list.
Assay: Vero cell cytotoxicity, cytotoxicity control for flavivirus capping enzyme inhibitors (AID 588742)
Details: Vero cells viability, cytotoxicity counter-screen; series mostly up to 40 µM

Row | SMILES | outcome
1 | COc1ccc(NC(=S)NNc2ccc(S(=O)(=O)Nc3ccccc3C(=O)O)cc2[N+](=O)[O-])cc1 | inactive
2 | O=C1c2ccccc2C(=O)N1OS(=O)(=O)c1ccc(F)cc1 | inactive
3 | CC(C)=CCC1=C(OCC(=O)O)C(=O)c2ccccc2C1=O | inactive
4 | CN(C)NC(=S)Nc1ccc2nc(-c3ccccn3)c(-c3ccccn3)nc2c1 | inactive
5 | CC(C)c1ccc(S(=O)(=O)/N=C2\C=C(NS(=O)(=O)c3ccccc3)C(=O)c3ccccc32)cc1 | inactive
6 | CC(C)c1ccc(S(=O)(=O)c2n[nH]n3c2nc(=O)c2ccccc23)cc1 | inactive
7 | Cc1ccc(C(C2C(=O)CC(C)(C)CC2=O)C2C(=O)CC(C)(C)CC2=O)s1 | inactive
8 | CC1=NN(c2ccc(C(=O)O)cc2)C(=O)/C1=C/c1ccc(-c2ccccc2F)o1 | inactive
9 | CC1=NN(c2ccc(Cl)c(C(=O)O)c2)C(=O)/C1=C\c1ccc(-c2ccc(C(=O)O)cc2)o1 | inactive
10 | COc1ccc(N2C(=NC(=O)CCCc3ccccc3)SC3CS(=O)(=O)CC32)cc1 (configuration not stated) | inactive
11 | O=C1C(=Cc2cccn2-c2ccc(O)cc2)C(=O)c2ccccc21 | inactive
12 | O=C1NC(=S)NC1=Cc1ccco1 | inactive
13 | COC(=O)c1c(Cl)c2n3ccccc3c(C)c(-c3ccccc3)c-2c1C(=O)OC | inactive
14 | COc1ccc(C(C2C(=O)CC(C)(C)CC2=O)C2C(=O)CC(C)(C)CC2=O)cc1CO | inactive
15 | Cc1ccc(CCCNC(=O)C2CCC(=O)N(Cc3cccc(F)c3)C2)cc1 (configuration not stated) | inactive
16 | CC(C)(C)OC(=O)N1CCN(C(=O)c2ncn(Cc3ccccc3)c2C(=O)N2CCN(C(=O)OC(C)(C)C)CC2)CC1 | inactive
17 | CC1(C(=O)NNC(=O)c2ccc([N+](=O)[O-])cc2)CC1(Br)Br (configuration not stated) | inactive
18 | COc1ccc(NC(=O)c2ccccn2)cc1OC | inactive
19 | O=C(O)COc1ccccc1C(Nc1ccccn1)c1cc(Cl)c2cccnc2c1O (configuration not stated) | inactive
20 | CCC(=O)NC(c1ccco1)c1cc(Cl)c2ccccc2c1O (configuration not stated) | inactive
21 | CC(=O)NC(c1ccco1)c1cc(Cl)c2ccccc2c1O (configuration not stated) | inactive
22 | C=CCS/C(N)=N\N=C\c1cc(Br)cc([N+](=O)[O-])c1O | inactive
23 | COc1cccc(CNC(=O)CCc2nnc3ccc(NCCCN4CCCC4=O)nn23)c1 | inactive
24 | CCOC(=O)C1Nc2ccccc2C2C(O)C(O)CC12 (configuration not stated) | inactive
25 | COC1C=COC2(C)Oc3c(C)c(O)c4c(O)c(c(CN5CCN(C)CC5)c(O)c4c3C2=O)NC(=O)C(C)=CC=CC(C)C(O)C(C)C(O)C(C)C(OC(C)=O)C1C (configuration not stated) | inactive

Row | SMILES | outcome
26 | O=C(C1=C(O)C(=O)N(Cc2ccco2)C1c1cccnc1)c1cc2ccccc2o1 (configuration not stated) | inactive
27 | O=C(O)CN1C(=O)/C(=C\c2cccc(OCc3ccccc3F)c2)SC1=S | inactive
28 | COc1cc(NC(=O)CSc2ncnc3sc4c(c23)CCC(C)C4)c(C(=O)O)cc1OC (configuration not stated) | inactive
29 | CCOC(=O)c1ccc2c(c1)n(CCO)c(C)[n+]2CC | inactive
30 | Cc1cccc2cc(C#N)c(N3CCC(O)CC3)nc12 | inactive
31 | COc1cccc(N2C(=O)CC(Nc3ccc(N4CCOCC4)cc3)C2=O)c1 (configuration not stated) | inactive
32 | Cc1cc(C(C2C(=O)CC(C)(C)CC2=O)C2C(=O)CC(C)(C)CC2=O)cc(C)c1OC(F)F | inactive
33 | O=C(/C=C/c1ccccc1)n1cnnc1SC/C=C/c1ccccc1 | inactive
34 | O=C(O)c1cc(NCc2ccc(F)cc2)ccc1N1CCOCC1 | inactive
35 | COC(=O)CCC(=O)OC1(C)C(=O)C2=CN(C3CC3)C(c3ccc(OC)cc3)=CC2=C(Br)C1=O (configuration not stated) | inactive
36 | Cc1ccc(N2C(=O)C(Cl)=C(N3CCOCC3)C2=O)cc1Cl | inactive
37 | CCOc1cc(C(c2c(C)[nH][nH]c2=O)c2c(C)[nH][nH]c2=O)cc([N+](=O)[O-])c1O | inactive
38 | O=[N+]([O-])c1cc2ccccc2c(O)c1O | inactive
39 | Cc1ccc(C)c(N=Cc2cc3c(cc2[N+](=O)[O-])OCO3)c1 | inactive
40 | O=C(O)c1cc([N+](=O)[O-])c(Sc2nc3ccccc3[nH]2)c([N+](=O)[O-])c1 | inactive
41 | CCC1=NN2C(=N)/C(=C\c3ccc(OCc4cc(=O)n5nc(CC)sc5n4)c(OC)c3)C(=O)N=C2S1 | inactive
42 | Cc1c(C2CC(=O)N(c3ccccc3)C2=O)[nH]n(-c2ccccc2)c1=O (configuration not stated) | inactive
43 | O=C(O)CCc1ccc(-c2ccc(Br)cc2)n1-c1ccc(O)cc1 | inactive
44 | CCCOc1cccc(C2C(C(=O)c3cc4ccccc4o3)=C(O)C(=O)N2c2cc(C)on2)c1 (configuration not stated) | inactive
45 | O=c1c2ccccc2nc2ccc(NCc3ccco3)nn12 | inactive
46 | Cc1nn(-c2ccccc2)c(Cl)c1/C=N/Nc1ccc(S(=O)(=O)Nc2ccccc2C(=O)O)cc1[N+](=O)[O-] | inactive
47 | CCOc1cc(/C=N/Nc2ccc(S(=O)(=O)Nc3ccccc3C(=O)O)cc2[N+](=O)[O-])cc(Cl)c1O | inactive
48 | C=CCOc1cccc(C2C(C(=O)c3ccc(C)o3)=C(O)C(=O)N2c2nccs2)c1 (configuration not stated) | inactive
49 | O=C1C(C=NCc2ccco2)=C(O)c2ccccc21 | inactive
50 | CC(C)C(C(=O)O)N1C(=O)/C(=C/C=C/c2ccco2)SC1=S (configuration not stated) | inactive

Row | SMILES | outcome
51 | CC(C(=O)O)N1C(=O)/C(=C/C=C/c2ccco2)SC1=S (configuration not stated) | inactive
52 | Cc1ccc(S(=O)(=O)NN/C(=N/S(=O)(=O)c2ccccc2)c2ccccc2)cc1 | inactive
53 | Cc1nn(-c2ccccc2)c2c1C(c1ccncc1)C(C#N)=C(N)O2 (configuration not stated) | inactive
54 | Cn1nc([N+](=O)[O-])c(C(C#N)c2nc3ccccc3n2C)c(Cl)c1=O (configuration not stated) | inactive
55 | CCn1nc([N+](=O)[O-])c(C(C#N)c2nc3ccccc3n2C)c(Cl)c1=O (configuration not stated) | inactive
56 | COC(=O)c1ccccc1N/C=C1\CCc2c(c(C)nn2-c2ccccn2)C1=O | inactive
57 | CCc1sc(/C=C(/C#N)C(N)=S)cc1[N+](=O)[O-] | inactive
58 | Cc1ccc(-n2nc(C)c3c2OC(N)=C(C#N)C3c2ccco2)cc1 (configuration not stated) | inactive
59 | CCSc1nnc(NC(=O)c2nc(S(=O)(=O)Cc3ccc(F)cc3)ncc2Cl)s1 | inactive
60 | CCOC(=O)c1c(-c2ccc(-c3ccccc3)cc2)csc1NC(=O)C1C2CCC(O2)C1C(=O)O (configuration not stated) | inactive
61 | Cc1noc(C)c1C(=O)Nc1ccc(N(C)C)cc1 | inactive
62 | CCC(=O)OC1(C)C(=O)C=C2C=C(C3CC3)OC=C2C1=O (configuration not stated) | inactive
63 | COc1ccc(/C=N/NC(=O)c2nnn(-c3nonc3N)c2CN(C)C2CCCCC2)cc1 | inactive
64 | C#CCOc1c(Cl)cc(/C=C2/C(=O)ON=C2C)cc1OCC | inactive
65 | COc1cc(/C=C2\S/C(=N/S(=O)(=O)Cc3ccccc3)NC2=O)c([N+](=O)[O-])cc1OC | inactive
66 | COc1ccc(S(=O)(=O)Nc2c(O)ccc3ccccc23)cc1OC | inactive
67 | NC(=S)n1[nH]c(-c2ccc([N+](=O)[O-])cc2)c(N=Nc2ccccc2[N+](=O)[O-])c1=O | inactive
68 | CN1C(=O)/C(=C/c2ccc(C(=O)Nc3ccc(O)cc3C(=O)O)cc2)SC1=S | inactive
69 | Cc1cccc(C)c1NC(=S)NC(=O)c1ccc(Br)o1 | inactive
70 | CS(=O)(=O)c1ncc(Cl)c(C(=O)Nc2ccc(N3CCOCC3)cc2)n1 | inactive
71 | CCC(CO)Oc1cc(NCc2cccc(C)c2)c2ncn(C(C)C)c2c1 (configuration not stated) | inactive
72 | CC1(C)CC(=O)C2=C(C1)c1c(ccc3ccccc13)NC2c1cc([N+](=O)[O-])cc([N+](=O)[O-])c1O (configuration not stated) | inactive
73 | N=C1/C(=C\c2ccc(OC(=O)c3ccccc3Cl)cc2)C(=O)N=C2SC(N3CCOCC3)=NN12 | inactive
74 | Nc1nc(C2C(=O)CCCC2=O)cs1 | inactive
75 | O=C(Nc1c(F)c(F)c(F)c(F)c1F)NC1CCCCC1 | inactive

Row | SMILES | outcome
76 | O=C(O)c1ccccc1N=Nc1c(O)[nH]c2ccc([N+](=O)[O-])cc12 | inactive
77 | CC(C)c1ccc(N2C(=O)C(Cl)=C(N3CCOCC3)C2=O)cc1 | inactive
78 | Cc1c(Cl)cccc1NC(CC(=O)c1ccccc1)C(=O)O (configuration not stated) | inactive
79 | O=C(CC(Nc1ccc(Cl)cc1Cl)C(=O)O)c1ccccc1 (configuration not stated) | inactive
80 | O=C(NNc1ccc(O)cc1)c1ccc(Br)cc1 | inactive
81 | Cc1cccc(NC(=O)CSc2nnc(-c3ccco3)c(-c3ccco3)n2)c1C | inactive
82 | Cc1ccc(O)c(NC2=C(Cl)C(=O)N(Cc3ccccc3)C2=O)c1 | inactive
83 | O=C1/C(=C2\C(=O)N(Cc3ccc(F)cc3)c3ccccc32)SC(=S)N1CCS(=O)(=O)O | inactive
84 | Cc1ccc(S(=O)(=O)N2[C@@H](c3cccc(Cl)c3)C(C(=O)O)=CC[C@H]2c2ccc(C(C)C)cc2)cc1 | inactive
85 | O=C(CSc1nc(O)c(Cc2ccccc2)c(=O)[nH]1)Nc1nnc(SCc2ccccc2)s1 | inactive
86 | Oc1cc(CNC2CCCCC2)c(O)cc1CNC1CCCCC1 | inactive
87 | CC(C)C[C@H](N)c1nnc(SCC(=O)Nc2ccc(Br)cc2)o1 | inactive
88 | Cc1ccc(S(=O)(=O)Cc2ccc(C(=O)N3CCC(C(N)=O)CC3)o2)cc1 | inactive
89 | CC(C)c1cc2c(c(O)c1O)[C@@]13CCCC(C)(C)C1CC2OC3=O (some centres not stated) | inactive
90 | Cc1ccc(-c2csc(NS(=O)(=O)c3cccc(F)c3)n2)o1 | inactive
91 | CCc1c(C)sc(NC(=O)OC)c1C(=O)N1CCCCC1 | inactive
92 | O=C(O)c1ccccc1C(=O)c1ccc(Sc2ccc(Cl)cc2)c([N+](=O)[O-])c1 | inactive
93 | Cc1sc(NC(=O)c2ccco2)c(C(c2ccncc2)N2CCOCC2)c1C (configuration not stated) | inactive
94 | CC1(C)CC(=O)C(C(c2ccco2)C2C(=O)CC(C)(C)CC2=O)C(=O)C1 | inactive
95 | Cc1noc(NS(=O)(=O)c2ccc(NC(=O)c3ccccc3NS(=O)(=O)c3ccc(F)cc3)cc2)c1C | inactive
96 | C/C(=N/Nc1ccc(C(=O)O)cc1)c1ccc(O)c(O)c1O | inactive
97 | CCS(=O)(=O)c1nc(S(=O)(=O)c2ccc(C)cc2)c(N2CCOCC2)s1 | inactive

From PubChem BioAssay AID588742 (Southern Research Specialized Biocontainment Screening …, 2011)
